We go through 40 compounds from PubChem BioAssay (Tox21).

A number with no mark means an inactive call. The call rests on the fitted dose curve; in most records, active means well fitted activation curve with a large enough effect in the repeat runs; inconclusive means weak or mixed curves; inactive means flat fitted curve, though single readings scatter.
On the % scale 0 is the no-effect control and ±100 the full control effect.

The nature of this assay: Caspase-3/7 induction in CHO-K1 cells by small molecules, qHTS assay (AID 1346980). Further: nearly all actives have a fitted effect of over 15% in size. To be noted: CHO-K1 caspase-3/7 induction, Caspase-Glo luminescence, 17 h; series mostly up to 92.4 µM; caspase-3/7 activation: at the top concentration. The text has this: National Center for Advancing Translational Sciences [NCATS]
NIH Chemical Genomics Center [NCGC]
U.S. Environmental Protection Agency [EPA]
National Institutes of Environmental Health Sciences [NIEHS]
National Toxicology Program [NTP]
Apoptosis is a process of programmed cell death and plays a central role in the development of multicellular organisms. It is a highly regulated process and induces cell death by activating caspases, which are the members of cysteine aspartic acid-specific protease (caspase) family. Caspases involved in apoptosis are classified by their mechanism of action as initiator caspases (caspase-2, -8, -9 and -10) and executioner caspases (caspase-3, -6, and -7). Inhibition of apoptosis results in number of cancers, autoimmune diseases, inflammatory diseases and viral infection. To identify small molecule compounds that induce apoptosis, a homogeneous, luminescent Caspase-Glo 3/7 assay was used. Wild type CHO-K1 cells were used to screen Tox21 libraries for identifying caspase-3/7 activity inducers.
CHO-K1 cells were dispensed at 1,500 per well in 5uL of culture medium into white solid bottom 1536-well plates (Corning Life Sciences, Corning, NY) using a Multidrop Combi (Thermo Scientific, Waltham, MA) dispenser. The assay plates were incubated at 37 C and 5% CO2 for 5hr, and then 23nL of compounds dissolved in DMSO and positive control were transferred using a Pintool station (Wako, San Diego, CA). The assay plates were incubated at 37C and 5% CO2 for 17hr. For caspase-3/7 activity read, 4uL of Caspase-Glo 3/7 reagent (Promega Corporation, Madison, WI) was added to each well of the assay plates using Flying Reagent Dispenser (FRD, Aurora Discovery, San Diego, CA) and incubated the assay plates at room temperature for 30min. The luminescence signal was quantified using a ViewLux plate reader (Perkin Elmer, Shelton, CT).
On the technique in general: Quantitative high-throughput screening tests each substance at several concentrations.
For `C=C(C)C(=O)OCCNC(C)(C)C`, the “caspase-3/7 activation” value was -0.776%.

For the compound `O=C(O)Cc1cn(-c2ccccc2)nc1-c1ccc(Cl)cc1`, the “caspase-3/7 activation” value was -0.789% [at 42.5 µM].

In the case of `COCCOC(=O)C1=C(C)NC(C)=C(C(=O)OC(C)C)C1c1cccc([N+](=O)[O-])c1` (stereo not given), the “caspase-3/7 activation” value was 0.009% [at 42.5 µM].

On to `CC(C)c1ccc2cc(C(C)C)ccc2c1`, for which the “caspase-3/7 activation” value was 0.0458%.

Turning to `CC1=C(C(=O)O)N2C(=O)[C@@H](NC(=O)[C@H](N)c3ccc(O)cc3)[C@H]2SC1`, the “caspase-3/7 activation” value is -0.0122% [at 42.5 µM].

Turning to `COC(=O)c1ccccc1C(=O)c1ccc(OCCN2CCCCC2)cc1`, the “caspase-3/7 activation” value was -0.184% [at 42.5 µM].

For `C=C(C)C1CCC(C)(O)CC1` (stereo not given), the “caspase-3/7 activation” value is 0.0471%.

As to `O=C1c2cccc3c2[C@H](CCC3)CN1[C@@H]1CN2CCC1CC2`, the “caspase-3/7 activation” value was -1.66% [at 42.5 µM].

For `Nc1ncnc(Nc2ccccc2)n1`, the “caspase-3/7 activation” value is 0.0492% [at 42.5 µM].

As to `CC(C)(C)c1n[nH]c(=S)n(N)c1=O`, the “caspase-3/7 activation” value was -0.672%.

As for `O=C(/N=N/C(=O)OCc1ccccc1)OCc1ccccc1`, the “caspase-3/7 activation” value is -0.936%.

For `CC(C)C(=O)OCCc1ccccc1`, the “caspase-3/7 activation” value is 0.105%.

On to `C[Si](C)(C)C`, for which the “caspase-3/7 activation” value is 0.908%.

In the case of `CCCCNC1CC(C)(C)NC(C)(C)C1`, the “caspase-3/7 activation” value is 0.803%.

As to `Nc1ccc(S(=O)(=O)Nc2ccc(Cl)nn2)cc1`, the “caspase-3/7 activation” value was -0.0256% [at 42.5 µM].

With `CC[C@H](C)C(=O)O[C@H]1C[C@H](O)C=C2C=C[C@H](C)[C@H](CC[C@@H](O)C[C@@H](O)CC(=O)O)[C@H]21`, the “caspase-3/7 activation” value is -0.133%.

For `N[C@@H](COP(=O)(O)O)C(=O)O`, the caspase-3/7 activation is 0.116% [at 19 µM].

As for `CN=C(NC#N)Nc1ccc(C2=NNC(=O)CC2C)cc1` (stereo not given), the “caspase-3/7 activation” value is 0.106% [at 42.5 µM].

In the case of `O=S(=O)(O)CCN1CCN(CCO)CC1`, the “caspase-3/7 activation” value was -1.82%.

Regarding `CC(=C(CCOC(=O)C(C)C)SSC(CCOC(=O)C(C)C)=C(C)N(C=O)Cc1cnc(C)nc1N)N(C=O)Cc1cnc(C)nc1N`, the “caspase-3/7 activation” value is -1.36% [at 42.5 µM].

`C=CCCCCCCCCCCCC`: the “caspase-3/7 activation” value was -1.12%.

As for `CC(C)C(=O)OCc1cccc(OC(=O)[C@@H]2N3C(=O)[C@@H](NC(=O)Cc4ccccc4)[C@H]3SC2(C)C)c1`, the “caspase-3/7 activation” value was -0.323% [at 42.5 µM].

`CCC(C)NC(N)=O` (stereo not given): the “caspase-3/7 activation” value was 2.23%.

Consider `CCCCN`, for which the “caspase-3/7 activation” value was -0.585% [at 42.5 µM].

With `Nc1ccc2cc(S(=O)(=O)O)cc(O)c2c1`, the “caspase-3/7 activation” value was -1.28%.

For `COc1ccc2c(c1)C(=O)N(CCc1ccc(S(=O)(=O)NC(=O)NC3CCCCC3)cc1)C(=O)C2(C)C`, the “caspase-3/7 activation” value was -0.726% [at 42.5 µM].

As to `CCCCCCCCC(=O)Cl`, the “caspase-3/7 activation” value is -0.0064%.

`O=C1c2ccccc2C(=O)N1CCl`: the “caspase-3/7 activation” value was 0.449%.

As for `O=S(=O)(O)c1ccc2cc(O)c(S(=O)(=O)O)cc2c1`, the “caspase-3/7 activation” value was -0.915%.

Take `CC(C)CC(=O)O`: the “caspase-3/7 activation” value is -0.673%.

As to `CCCCC(CC)COCCO` (stereo not given), the “caspase-3/7 activation” value is -0.371%.

For the compound `Cc1ccc2ccc(Cl)cc2n1`, the “caspase-3/7 activation” value is -0.349% [at 42.5 µM].

Turning to `CCC(C=O)CC`, the “caspase-3/7 activation” value was 4.06%.

As for `Cc1ccccc1N=O`, the “caspase-3/7 activation” value was 0.0333%.

Consider `CNC(=O)[C@H]1O[C@@H](n2cnc3c(NCc4cc(Cl)ccc4OCc4cc(C)no4)ncnc32)[C@H](O)[C@@H]1N`, for which the “caspase-3/7 activation” value is 0.0238%.

Take `CC(C)NCC(O)COc1cccc2[nH]ccc12` (stereo not given): the “caspase-3/7 activation” value is -0.613% [at 42.5 µM].

For `O=C1CC(c2ccc(Cl)cc2)CC(=O)N1`, the “caspase-3/7 activation” value was 0.15% [at 42.5 µM].

`COc1ccc(C2CNC(=O)C2)cc1OC1CCCC1` (stereo not given): the “caspase-3/7 activation” value is 2.25% [at 42.5 µM].

`CC(C)C[C@H](NC(=O)CNC(=O)[C@H](Cc1ccc(O)cc1)NC(=O)[C@H](CO)NC(=O)[C@H](Cc1c[nH]c2ccccc12)NC(=O)[C@H](Cc1cnc[nH]1)NC(=O)[C@@H]1CCC(=O)N1)C(=O)N[C@@H](CCCN=C(N)N)C(=O)N1CCC[C@H]1C(=O)NCC(N)=O` (stereo in doubt): the “caspase-3/7 activation” value was -1.23% [at 42.5 µM].

With `CC/C=C\CC1=C(C)CCC1=O`, the “caspase-3/7 activation” value was -2.09%.
